This is an account of results in the supplement of paper PMC9492666.

Counter-ions that a name gives are not always drawn.

Test [1] has as its system HCC1937. The test can be described thus: relative cell viability, compound + erastin, vs DMSO (fraction of DMSO control); higher = less growth inhibition. Particulars: 72 h.
Test [2] deals with MDA-MB-231. Described as above. Conditions: 72 h.
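Note: viability read by CCK-8 kit in 96-well plates, part of a combination screen pairing lipid-metabolism-targeting compounds with erastin.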

On to `CCCCCCCCCc1ccc(B(O)O)cc1` [4-Nonylphenylboronic acid] + CCOc1ccccc1-n1c(C(C)N2CCN(C(=O)COc3ccc(Cl)cc3)CC2)nc2ccccc2c1=O [erastin], for which the relative cell viability amounted to 0.9 in test [1] and 0.358 in test [2].
The like results for `CCCCCCCCCCCCCCCC(=O)NCCO` [Palmidrol] + CCOc1ccccc1-n1c(C(C)N2CCN(C(=O)COc3ccc(Cl)cc3)CC2)nc2ccccc2c1=O [erastin] were, in that order, 0.91 and 0.938.
The like results for `CCCc1c(-c2ccccc2)[nH]n(-c2ccccn2)c1=O` [APX-115 free base] + CCOc1ccccc1-n1c(C(C)N2CCN(C(=O)COc3ccc(Cl)cc3)CC2)nc2ccccc2c1=O [erastin] were, in that order, 0.615 and 0.625.
Regarding `CC1(C)CC[C@]2(C(=O)O[C@@H]3O[C@H](CO)[C@@H](O)[C@H](O)[C@H]3O)CC[C@]3(C)C(=CC[C@@H]4[C@@]5(C)CC[C@H](O[C@@H]6O[C@H](C(=O)O)[C@@H](O)[C@H](O)[C@H]6O)C(C)(C)[C@@H]5CC[C@]43C)[C@@H]2C1` [Chikusetsusaponin IVa] + CCOc1ccccc1-n1c(C(C)N2CCN(C(=O)COc3ccc(Cl)cc3)CC2)nc2ccccc2c1=O [erastin], the relative cell viability is 0.592 in test [1] and 0.682 in test [2].
The like results for `O=C(O)CN(CC(=O)O)c1ccccc1OCCOc1ccccc1N(CC(=O)O)CC(=O)O` + CCOc1ccccc1-n1c(C(C)N2CCN(C(=O)COc3ccc(Cl)cc3)CC2)nc2ccccc2c1=O [erastin] were, in that order, 0.597 and 0.765.
Regarding `Cc1cc(C)c(S(=O)(=O)Nc2cccc(C(F)(F)F)c2)c(C)c1` + CCOc1ccccc1-n1c(C(C)N2CCN(C(=O)COc3ccc(Cl)cc3)CC2)nc2ccccc2c1=O [erastin], the relative cell viability in test [1] was 0.922; in test [2], 0.98.
With `Oc1ccc2c(c1)OCO2` [Sesamol] + CCOc1ccccc1-n1c(C(C)N2CCN(C(=O)COc3ccc(Cl)cc3)CC2)nc2ccccc2c1=O [erastin], the relative cell viability in test [1] came out at 0.489; in test [2], 1.02.
For the compound `Cc1ccc(C)c(OCCCC(C)(C)C(=O)O)c1` [Gemfibrozil] + CCOc1ccccc1-n1c(C(C)N2CCN(C(=O)COc3ccc(Cl)cc3)CC2)nc2ccccc2c1=O [erastin], the figures for the relative cell viability in test [1] and in test [2] were 0.688 and 0.941, respectively.
Regarding `Cc1c2c(=O)n(-c3ccccc3Cl)[nH]c2cc(=O)n1Cc1ccccn1` + CCOc1ccccc1-n1c(C(C)N2CCN(C(=O)COc3ccc(Cl)cc3)CC2)nc2ccccc2c1=O [erastin], the relative cell viability came to 0.72 in test [1] and 0.784 in test [2].
The like results for `CC(C)(Oc1ccc(C(=O)c2ccc(Cl)cc2)cc1)C(=O)O` [Choline Fenofibrate] + CCOc1ccccc1-n1c(C(C)N2CCN(C(=O)COc3ccc(Cl)cc3)CC2)nc2ccccc2c1=O [erastin] were, in that order, 0.848 and 0.662.
The like results for `CCCCCCCCCCCCCCOc1ccc(C(=O)OCC(=O)N(C)CC(=O)OCC)o1` [Olumacostat Glasaretil] + CCOc1ccccc1-n1c(C(C)N2CCN(C(=O)COc3ccc(Cl)cc3)CC2)nc2ccccc2c1=O [erastin] were, in that order, 0.549 and 0.477.
The like results for `CC(C)(O)c1ccccc1CC[C@@H](SCC1(CC(=O)O)CC1)c1cccc(/C=C/c2ccc3ccc(Cl)cc3n2)c1` [Montelukast] + CCOc1ccccc1-n1c(C(C)N2CCN(C(=O)COc3ccc(Cl)cc3)CC2)nc2ccccc2c1=O [erastin] were, in that order, 0.561 and 0.829.
With `CCCCCCCCCCC#CC#CCCCCCCCCC(=O)O` [10,12-Tricosadiynoic acid] + CCOc1ccccc1-n1c(C(C)N2CCN(C(=O)COc3ccc(Cl)cc3)CC2)nc2ccccc2c1=O [erastin], the figures for the relative cell viability in test [1] and in test [2] were 0.648 and 0.627, respectively.
`COc1cc(O)c2c(c1)O[C@H](c1ccc(O)cc1)CC2=O` [Sakuranetin] + CCOc1ccccc1-n1c(C(C)N2CCN(C(=O)COc3ccc(Cl)cc3)CC2)nc2ccccc2c1=O [erastin]: the figures for the relative cell viability in test [1] and in test [2] were 0.648 and 0.527, respectively.
The like results for `CCCCCCCCCCCCCCOc1ccc(C(=O)O)o1` + CCOc1ccccc1-n1c(C(C)N2CCN(C(=O)COc3ccc(Cl)cc3)CC2)nc2ccccc2c1=O [erastin] were, in that order, 0.56 and 0.696.
Take `COc1ccc(-c2coc3cc(OC)ccc3c2=O)cc1` [4',7-Dimethoxyisoflavone] + CCOc1ccccc1-n1c(C(C)N2CCN(C(=O)COc3ccc(Cl)cc3)CC2)nc2ccccc2c1=O [erastin]: the relative cell viability was found to be 0.313 in test [1] and 0.427 in test [2].
On to `COc1ccc(CN2CCNCC2)c(OC)c1OC` [Trimetazidine dihydrochloride] + CCOc1ccccc1-n1c(C(C)N2CCN(C(=O)COc3ccc(Cl)cc3)CC2)nc2ccccc2c1=O [erastin], for which the relative cell viability was 0.786 in test [1] and 0.55 in test [2].
